Results published in PubChem BioAssay (Tox21).
“And” between values parts separate entries of the source, which are not always exact repeats. Equal values may be shown once. Inconclusive results are not listed. Unmarked numbers belong to inactive results. The source made the active and inactive calls. Calls come from the whole dose curve; as a rule, active = well fitted cell-killing curve with a large enough effect in the repeat runs; inconclusive = weak or mixed curves, or effect the other way; inactive = no such curve, though single readings can be large or run the other way. Positions of bridges follow the written chain, without caps; N, C: chain ends. Non-standard residues stand in square brackets, D forms with d. Residues, ends and D or L forms follow the SMILES beside them. *: point of attachment. Dab(CH2SO3H) = N[C@@H](CCNCS(=O)(=O)O)C(=O)O; X3 = CC[C@@H](C)CCCCC(=O)*; Dab = NCC[C@H](N)C(=O)O

Assay: qHTS assay to identify small molecule antagonists of the glucocorticoid receptor (GR) signaling pathway - cell viability counter screen (AID 720693); note: nearly all actives have a fitted effect of over 55% in size
Conditions: GR-bla HeLa viability, CellTiter-Glo luminescence, 18 h, with 5 nM dexamethasone present; series mostly up to 58.5 µM; viability change, negative = cytotoxic: at the top concentration
% is set by controls: 0 for no effect and ±100 for the full control effect; potency is the fitted concentration of half-maximal effect.

Question: Which Potency does the source give for `CC[C@H]1OC(=O)[C@H](C)C(=O)[C@H](C)[C@@H](O[C@@H]2O[C@H](C)C[C@H](N(C)C)[C@H]2O)[C@](C)(OC)C[C@@H](C)C(=O)[C@H](C)[C@H]2N(CCCCn3cnc(-c4cccnc4)c3)C(=O)O[C@]12C` here?
Answer: The Potency was “inactive”.

Question: For `COc1cccc2c1[C@@H]1CN(CCCCn3c(=O)[nH]c4c(sc5ncc(-c6ccccc6)nc54)c3=O)C[C@@H]1CO2`, which “viability change, negative = cytotoxic” value is on record?
Answer: Its value is -2.85%.

Question: Which “viability change, negative = cytotoxic” value does the source give for `O=P(O)(O)OP(=O)(O)OP(=O)(O)O` here?
Answer: Its value is -1.53%.

Question: For `NC[C@@H]1CC[C@@H](N)[C@@H](O[C@H]2[C@H](O)[C@@H](O[C@H]3O[C@H](CO)[C@@H](O)[C@H](N)[C@H]3O)[C@H](N)C[C@@H]2N)O1`, which “viability change, negative = cytotoxic” value is on record?
Answer: The value was 2.35%.

Question: For `CC(=O)OCC(=O)[C@@]1(O)CC[C@H]2[C@@H]3CCC4=CC(=O)CC[C@]4(C)C3=CC[C@@]21C`, which “viability change, negative = cytotoxic” value is on record?
Answer: Its value is 5.32%.

Question: For `CN1CCN(CCCN2c3ccccc3Sc3ccc(Cl)cc32)CC1`, which Potency is on record?
Answer: The Potency was 23.9 µM (active).

Question: With `CN1CC[C@H](c2c(O)cc(O)c3c(=O)cc(-c4ccccc4Cl)oc23)[C@H](O)C1` as the compound, how does the Potency read?
Answer: The Potency was 0.601 µM (active).

Question: For `COc1c(Br)cc(Br)c(C)c1Br`, which “viability change, negative = cytotoxic” value is on record?
Answer: The value was 22.2%.

Question: Which “viability change, negative = cytotoxic” value does the source give for `CC12CCC(C[N+](C)(CCC[N+](C)(C)C)C1)C2(C)C` (centres undefined) here?
Answer: The value was 4.07%.

Question: Which Potency does the source give for `O=C1c2c(O)cccc2[C@H]([C@@H]2O[C@H](CO)[C@@H](O)[C@H](O)[C@H]2O)c2cc(CO)cc(O)c21` here?
Answer: Its Potency is “inactive”.

Question: With `NCC(O)CC(=O)O` (centres undefined) as the compound, how does the “viability change, negative = cytotoxic” value read?
Answer: Its value is 18.4%.

Question: With `CCOc1ccc(S(=O)(=O)O)c2cccnc12` as the compound, how does the “viability change, negative = cytotoxic” value read?
Answer: The value was -0.766%.

Question: For `CC12CCC(C1)C(C)(C)C2=O` (centres undefined), which “viability change, negative = cytotoxic” value is on record?
Answer: Its value is -0.615%.

Question: Which “viability change, negative = cytotoxic” value does the source give for `CN1C(=O)C[C@@H](C(=O)N[C@@H](Cc2cnc[nH]2)C(=O)N2CCC[C@H]2C(N)=O)NC1=O` here?
Answer: The value was 0.692%.

Question: Which “viability change, negative = cytotoxic” value does the source give for `NC[C@H]1O[C@H](O[C@H]2[C@H](O)[C@@H](O[C@H]3O[C@H](CO)[C@@H](O)[C@H](N)[C@H]3O)[C@H](N)C[C@@H]2N)[C@H](N)C[C@@H]1O` here?
Answer: Its value is 10.2% [at 27 µM].

Question: Which “viability change, negative = cytotoxic” value does the source give for `NCC[C@H](O)C(=O)N[C@@H]1C[C@H](N)[C@@H](O[C@H]2O[C@H](CN)CC[C@H]2N)[C@H](O)[C@H]1O[C@H]1O[C@H](CO)[C@@H](O)[C@H](N)[C@H]1O` here?
Answer: The value was 7.85%.

Question: Which “viability change, negative = cytotoxic” value does the source give for `CC1(C)S[C@@H]2[C@H](NC(=O)[C@@H](NC(=O)N3CCNC3=O)c3ccccc3)C(=O)N2[C@H]1C(=O)O` here?
Answer: The value was -1.09% [at 27 µM].

Question: With `C=CC[N@@+]12CC[C@@]34c5ccccc5N5/C=C6/[C@H]7C[C@H]8[C@@]9(CC[N@@+]8(CC=C)C/C7=C/CO)c7ccccc7N(/C=C(/[C@@H](C[C@@H]31)/C(=C\CO)C2)[C@H]54)[C@@H]69` as the compound, how does the “viability change, negative = cytotoxic” value read?
Answer: Its value is -0.761% [at 27 µM].

Question: Which “viability change, negative = cytotoxic” value does the source give for `CC(C)Cc1ccc([C@H](C)C(=O)O)cc1` here?
Answer: The value was -3.65%.

Question: Which Potency does the source give for `COc1cc2c(cc1OC)[C@@H](Cc1cc(OC)c(OC)c(OC)c1)[N+](C)(CCCOC(=O)CC/C=C/CCC(=O)OCCC[N+]1(C)CCc3cc(OC)c(OC)cc3[C@H]1Cc1cc(OC)c(OC)c(OC)c1)CC2` (some centres undefined) here?
Answer: The Potency was “inactive”.

Question: Which “viability change, negative = cytotoxic” value does the source give for `FC(F)(F)C(F)(F)C(F)(F)C(F)(F)C(F)(F)F` here?
Answer: Its value is 7.18%.

Question: With `COc1ccc(/C=N/NC(=O)c2ccncc2)c(C(=O)O)c1OC` as the compound, how does the “viability change, negative = cytotoxic” value read?
Answer: The value was 5.78%.

Question: For `C[C@]12O[C@H](C[C@]1(O)CO)n1c3ccccc3c3c4c(c5c6ccccc6n2c5c31)CNC4=O`, which Potency is on record?
Answer: Its Potency is 3.01 µM (active).

Question: With `Cc1cc(-c2ccc(N=Nc3ccc4c(S(=O)(=O)O)cc(S(=O)(=O)O)c(N)c4c3O)c(C)c2)ccc1N=Nc1ccc2c(S(=O)(=O)O)cc(S(=O)(=O)O)c(N)c2c1O` as the compound, how does the Potency read?
Answer: The Potency was “inactive”.

Question: With `CC[N+](CC)(CC)CCC(O)(c1ccccc1)C1CCCCC1` (centres undefined) as the compound, how does the “viability change, negative = cytotoxic” value read?
Answer: Its value is -6.29% [at 27 µM].

Question: With `CC(C)c1ncc([N+](=O)[O-])n1C` as the compound, how does the “viability change, negative = cytotoxic” value read?
Answer: Its value is 13.1%.

Question: For `CC[C@H](C)C(=O)O[C@H]1CCC=C2C=C[C@H](C)[C@H](CC[C@@H]3C[C@@H](O)CC(=O)O3)[C@H]21`, which “viability change, negative = cytotoxic” value is on record?
Answer: The value was -16.2%.

Question: With `CCN(CC)CCNC(=O)c1ccc(NS(C)(=O)=O)cc1` as the compound, how does the “viability change, negative = cytotoxic” value read?
Answer: The value was -2.85%.

Question: Which “viability change, negative = cytotoxic” value does the source give for `CN(C)CCc1c[nH]c2ccc(Cn3cncn3)cc12` here?
Answer: The value was 11.6%.

Question: Which Potency does the source give for `C=C1C(=C/C=C2\CCC[C@]3(C)[C@@H]([C@H](C)CCCC(C)C)CC[C@@H]23)C[C@@H](O)C[C@@H]1O` here?
Answer: The Potency was 21.3 µM (active).

Question: With `C/C=C/C1=C(C(=O)O)N2C(=O)[C@@H](NC(=O)[C@H](N)c3ccc(O)cc3)[C@H]2SC1` as the compound, how does the “viability change, negative = cytotoxic” value read?
Answer: Its value is 4.99%.

Question: With `O=C1C2CC3CC1CC(O)(C3)C2` as the compound, how does the “viability change, negative = cytotoxic” value read?
Answer: The value was -0.0255%.

Question: Which Potency does the source give for `COC(=O)C[C@](O)(CCCC(C)(C)O)C(=O)O[C@@H]1C(OC)=CC23CCCN2CCc2cc4c(cc2[C@H]13)OCO4` (some centres undefined) here?
Answer: The Potency was 1.2 µM (active) and 1.07 µM (active).

Question: Which “viability change, negative = cytotoxic” value does the source give for `CC[C@@H](C)CCCCC(=O)N[C@@H](CCNCS(=O)(=O)O)C(=O)N[C@H](C(=O)N[C@@H](CCNCS(=O)(=O)O)C(=O)N[C@H]1CCNC(=O)[C@H]([C@@H](C)O)NC(=O)[C@H](CCNCS(=O)(=O)O)NC(=O)[C@H](CCNCS(=O)(=O)O)NC(=O)[C@H](CC(C)C)NC(=O)[C@@H](CC(C)C)NC(=O)[C@H](CCNCS(=O)(=O)O)NC1=O)[C@@H](C)O` (X3-[Dab(CH2SO3H)]T[Dab(CH2SO3H)][Dab][Dab(CH2SO3H)][dL]L[Dab(CH2SO3H)][Dab(CH2SO3H)]T; lactam 4-C) here?
Answer: Its value is 13.3%.
